In PubChem BioAssay (NCATS):
Results filed as inconclusive are left out. Where a call stands in place of a potency, no number is given. The source made the active and inactive calls. Calls come from the whole dose curve.

Each molecule was assayed against Vitamin D3 receptor (Homo sapiens) (UniProt P11473) (assay: qHTS assay for small molecule agonists of vitamin D receptor signaling (AID 588543)). Settings: HEK293T VDR-UAS-bla, beta-lactamase ratio, 16 h; series mostly up to 76.8 µM.
Vitamin D3 receptor (Homo sapiens), sequence (P11473 whole entry, looked up): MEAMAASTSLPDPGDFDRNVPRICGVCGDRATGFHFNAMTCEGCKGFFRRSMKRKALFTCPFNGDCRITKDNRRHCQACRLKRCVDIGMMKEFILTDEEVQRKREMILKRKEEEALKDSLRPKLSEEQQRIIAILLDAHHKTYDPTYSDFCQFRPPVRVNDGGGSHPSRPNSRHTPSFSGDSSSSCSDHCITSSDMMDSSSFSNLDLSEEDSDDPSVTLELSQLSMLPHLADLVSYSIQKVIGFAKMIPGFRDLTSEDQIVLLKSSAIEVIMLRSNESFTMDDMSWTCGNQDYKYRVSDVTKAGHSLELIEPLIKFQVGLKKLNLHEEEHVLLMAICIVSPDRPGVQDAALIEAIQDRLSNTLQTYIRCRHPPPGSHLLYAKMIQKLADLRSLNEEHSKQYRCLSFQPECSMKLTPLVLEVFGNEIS
Source text: NIH Chemical Genomics Center [NCGC]
U.S. Environmental Protection Agency [EPA]
National Institutes of Environmental Health Sciences [NIEHS]
National Toxicology Program [NTP]
The Vitamin D receptor (VDR) is a member of nuclear hormone receptor superfamily and it plays a critical role in calcium homeostasis and bone metabolism. It plays a role in inducing cell differentiation, inhibiting cell growth and in thrombogenicity. So, VDR that mediates these effects represents a pharmacological target in prevention and treatment of hyperproliferative malignancies, such as cancer and psoriasis, cardiovascular, immunological, inflammatory and renal diseases etc.
NCGC Assay Protocol Summary
Using a beta-lactamase reporter-gene under control of Vitamin D receptor (VDR) response element, a cell-based assay [GeneBLAzer (VDR -UAS-bla assay developed by Invitrogen] was used to measure VDR ligands signaling. GeneBLAzer VDR -UAS-bla HEK293T cells were used with assay medium containing 2% charcoal-stripped FBS. The assay was performed in clear bottom black Greiner 1536-well plates. 1-alpha,25-Dihydroxy vitaminD3 was used as a positive control in the screen. Library compounds were measured for their ability to stimulate the reporter gene activity. Compounds were screened in a titration series in 1536-well format. The fluorescence intensity (405 nm excitation, 460/530 nm emission) was measured using an EnVision plate reader. Data was normalized relative to 1-alpha,25-Dihydroxy vitaminD3 control (50 nM, 100%) and DMSO only wells (basal, 0%). Concentration-response titration points for each compound were fitted to the Hill equation yielding concentrations of half-maximal stimulation (EC50) and maximal response (efficacy) values.
qHTS protocol for VDR beta-lactamase assay in agonist mode
[Step] [Parameter] [Value] [Description]
1. Reagent; 6 uL; 2000 cells/well
2. Incubation; 37 C for 5 hrs
4. Controls (1-alpha,25-Dihydroxy vitaminD3); 23 nL,
- Final concentrations of 50 nM and 15 nM in two columns
5. Incubation; 37 C for 16 hrs
6. Detection reagent; 1 uL of CCF4-dye
7. Incubation; RT for 2 hrs
8. Detection; Fluorescence; Envision plate reader
For `Cc1ccc(C(=O)O)cc1[N+](=O)[O-]`, the Potency was “inactive”. With `C=CC(C)(O)CCCC(C)CCCC(C)CCCC(C)C` (stereo not given) the Potency was “inactive”. `O=[N+]([O-])c1ccc(F)cc1F` was tested, and the Potency was “inactive”. With `Nc1cc([N+](=O)[O-])ccc1O` the Potency was “inactive”. `Nc1ccccc1O` was tested, and the Potency was “inactive”. `CC(=O)OCc1ccc2c(c1)OCO2` was tested, and the Potency was “inactive”. With `OCC(CBr)(CBr)CBr` the Potency was “inactive”. For `O=[N+]([O-])c1cc(Cl)c(Cl)c(Cl)c1Cl`, the Potency was “inactive”. In the case of `CC(C)OCC1CO1` (stereo not given), the Potency is reported as “inactive”. In the case of `Nc1ccc(-c2ccc(N)c(O)c2)cc1O`, the Potency is reported as “inactive”. In the case of `COc1ccc(C(=O)Nc2ccccc2)cc1[N+](=O)[O-]`, the Potency is reported as “inactive”. `O=C(OCc1ccccc1)c1ccccc1O` was tested, and the Potency was “inactive”. In the case of `CCN(CC)c1ccc(N)cc1`, the Potency is reported as “inactive”. For `Nc1cc(C(=O)O)c(O)c(S(=O)(=O)O)c1`, the Potency was “inactive”. In the case of `COc1ccc([N+](=O)[O-])cc1N`, the Potency is reported as “inactive”. In the case of `CCOC(=O)C1OC1c1ccccc1` (stereo not given), the Potency is reported as “inactive”. `Cc1cc(-c2ccc(N=Nc3cc(S(=O)(=O)O)c4ccccc4c3N)c(C)c2)ccc1N=Nc1cc(S(=O)(=O)O)c2ccccc2c1N` was tested, and the Potency was “inactive”. With `C=CC(=O)OCCCCCCOC(=O)C=C` the Potency was “inactive”. For `COc1cc(-c2ccc(N=C=O)c(OC)c2)ccc1N=C=O`, the Potency was “inactive”. In the case of `Oc1ccc2c(c1)OCO2`, the Potency is reported as “inactive”. In the case of `c1ccc2c(c1)ccc1ccccc12`, the Potency is reported as “inactive”. For `N[C@@H](Cc1ccccc1)C(=O)O`, the Potency was “inactive”. With `C=Cc1cccc(C)c1` the Potency was “inactive”. For `c1c[nH]cn1`, the Potency was “inactive”. With `CCCCOC(=O)COc1ccc(Cl)cc1Cl` the Potency was “inactive”. For `CCCCC(CC)COP(=O)(OCC(CC)CCCC)OCC(CC)CCCC` (stereo not given), the Potency was “inactive”. For `CC1=C(/C=C/C(C)=C/C=C/C(C)=C/C=O)C(C)(C)CCC1`, the Potency was “inactive”. In the case of `Nc1ccc(N)c(Cl)c1`, the Potency is reported as “inactive”. `O=CC(=O)c1ccccc1` was tested, and the Potency was “inactive”. In the case of `S=C(NC1CCCCC1)NC1CCCCC1`, the Potency is reported as “inactive”. In the case of `CCCCCCCC/C=C\CCCCCCCC(=O)N(CCO)CCO`, the Potency is reported as “inactive”. With `Cc1cccnc1` the Potency was “inactive”. In the case of `CC(=O)CC(=O)Nc1ccccc1`, the Potency is reported as “inactive”. For `C=CC1CO1` (stereo not given), the Potency was “inactive”. `O=[N+]([O-])c1cc(N(CCO)CCO)ccc1NCCO` was tested, and the Potency was “inactive”. For `O=C(O)c1ccc([N+](=O)[O-])cc1`, the Potency was “inactive”. For `CCCCCCCCOc1ccc(C(=O)O)cc1`, the Potency was “inactive”. In the case of `O=C1OC(=O)c2ccccc21`, the Potency is reported as “inactive”. With `Nc1cnn([C@@H]2O[C@H](CO)[C@@H](O)[C@H]2O)c(=O)n1` the Potency was “inactive”. With `C/C=C/C=C/C=O` the Potency was “inactive”.
